Molecules are shown by their SMILES. Among all 350,000 compounds or so, about 31,000 (8.9%) were called active. Where a call stands in place of a potency, no number is given. Inconclusive results (about 15%) are left out. Calls follow the shape of the dose curve; as a rule, active = well fitted inhibition curve with a large enough effect; inconclusive = small, poorly fitted or top-dose-only effect; inactive = no such curve, though single readings can be large or run the other way. Many of the other results were omitted from the sample, so actives are more common in it than they were.
Potency is read from the fitted curve at half-maximal effect.

Chain of Histone-lysine N-methyltransferase EHMT2 (Homo sapiens) (Q96KQ7 913-1193 limits assumed): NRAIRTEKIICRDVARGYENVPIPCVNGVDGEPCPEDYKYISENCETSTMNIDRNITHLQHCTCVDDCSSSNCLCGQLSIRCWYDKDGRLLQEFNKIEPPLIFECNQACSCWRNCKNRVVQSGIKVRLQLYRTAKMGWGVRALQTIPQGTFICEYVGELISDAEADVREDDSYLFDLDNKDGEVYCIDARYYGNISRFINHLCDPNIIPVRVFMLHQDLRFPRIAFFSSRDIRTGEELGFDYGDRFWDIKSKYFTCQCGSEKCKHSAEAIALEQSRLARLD

The experiment has as its target Histone-lysine N-methyltransferase EHMT2 (Homo sapiens) (UniProt Q96KQ7). The experiment in a line: qHTS Assay for Inhibitors of Histone Lysine Methyltransferase G9a. Also: nearly all actives have a fitted effect of over 75% in size. As to conditions: G9a H3K9 monomethylation, AlphaScreen, 2 h; series mostly up to 59 µM. In outline: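 Compounds were preincubated with 20 nM G9a for 15 min, after which biotinylated H3K9 peptide (500 nM) and SAM (20 uM) started a 2 h room-temperature reaction. Monomethylated product was quantified by antibody-based AlphaScreen chemiluminescence.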
On the technique in general: qHTS replaces the single test concentration by a dilution series.
Take `CCNC(=S)NNC(=O)c1ccc2ncccc2c1`: the Potency entry was “inactive”. Same read-out and setting: the value for `Cc1cc(F)ccc1NC1(c2ccccc2)C(=O)c2ccccc2C1=O` was 14.1 µM (active).

Regarding `COC(=O)C1=C(O)/C(=C/c2ccc(OCC(=O)Nc3ccccc3)cc2)N=C1C`, the activity, negative = inhibition is 82.1% [at 102 µM] (inactive). `COc1ccc2c(C)c(CCC(=O)NCc3ccc(OC)c(OC)c3)c(=O)oc2c1`: the Potency result is “inactive”. With `COC(=O)C1CCN(C(=O)c2ccc3oc(Cc4ccc(Cl)cc4)nc3c2)CC1`, the Potency result was “inactive”. As for `O=c1c2ccccc2cnn1Cc1n[nH]c(=S)n1-c1ccccc1F`, the Potency is 31.6 µM (active). On the same count and under the same terms, in the case of `CC(=O)N1CCCc2cc(S(=O)(=O)N3CCC(C(=O)NCc4ccc(C)cc4)CC3)ccc21` it was “inactive”; in that of `CCOc1cccc(NC(=O)c2ccc(F)c(S(=O)(=O)N(CC)c3cccc(C)c3)c2)c1`, “inactive”; in that of `COc1ccc(CNC(=O)CSCc2nc(-c3ccccc3F)oc2C)cc1`, “inactive”. The same measure, in the same setting: in the case of `COc1ccc(OC)c(-n2nnc3c(sc4nc(C)c(Br)c(C)c43)c2=O)c1` it was “inactive”. Take `Cc1ccc(Nc2c(-c3ccc(N(C)C)cc3)nc3nc[nH]n23)cc1`: the Potency is 2.51 µM (active).

Turning to `COc1cccc(OC)c1OCCN1CCN(C(=O)c2ccco2)CC1`, the activity, negative = inhibition is 12.4% [at 102 µM] (inactive). On to `Cc1cc(NC(=O)CSc2nnc(Nc3ccccc3F)s2)no1`, for which the Potency entry is “inactive”. Same read-out and setting: in the case of `COCC1CCN(C(=O)c2ccc3oc(Cc4ccccc4)nc3c2)C1` (centres undefined) it was “inactive”. For the compound `Cc1ccc(OCC(=O)N2CCN(S(=O)(=O)c3ccc(Cl)s3)CC2)cc1C`, the activity, negative = inhibition was 6.17% [at 2.33 µM] (inactive).

Take `COC(=O)c1ccc(/C=N/OCC(=O)Nc2cc(F)ccc2F)cc1`: the Potency result is “inactive”. The same measure, in the same setting: in the case of `OC(CNCCc1ccc(Cl)cc1Cl)COc1ccccc1` (centres undefined) it was 25.1 µM (active).

Turning to `Cc1c(NC(=O)Cc2ccccc2)cccc1-c1nc2cccnc2s1`, the Potency entry is “inactive”. Same read-out and setting: the value for `Cc1ccc(N(CC(=O)NCC2CCCO2)C(=O)CNS(=O)(=O)c2ccc(Cl)cc2)cc1` (centres undefined) was 1 µM (active); that for `Cc1ccc(C(=O)CNc2ccc(F)cc2)cc1` was “inactive”. Same read-out and setting: the value for `CCCCn1c(N)c(N(CC(C)C)C(=O)c2ccc(Br)o2)c(=O)[nH]c1=O` was “inactive”.

In the case of `CN(CC(=O)Nc1cccc(F)c1)C(=O)C1CSC2(C)CCC(=O)N12` (centres undefined), the Potency result is “inactive”. The same measure, in the same setting: the value for `COc1cc(NC(=O)CSc2nc3nc(C)c(Cc4ccc(C)cc4)c(C)n3n2)cc(OC)c1OC` was “inactive”. As to `Cn1nnc(NC(=S)NC(=O)c2ccccc2)n1`, the Potency was 8.91 µM (active). For the compound `O=C(COC(=O)CNC(=O)C1CCCCC1)NCc1ccccc1`, the activity, negative = inhibition is 3.72% [at 12.7 µM] (inactive).

In the case of `CCOc1ccc(N(CC)S(=O)(=O)N2CCCC(C(=O)NCc3ccc(SC)cc3)C2)cc1` (centres undefined), the Potency result is “inactive”. Same read-out and setting: in the case of `CC1=C(c2ccc(C)c(C)c2)S(=O)(=O)NC1=NCc1ccccc1Cl` it was “inactive”. Still for that read-out and setting: the value for `CCOC(=O)C1CCCN(C(=O)c2ccc(-n3ccc4ccccc43)s2)C1` (centres undefined) was “inactive”; that for `COc1cc(C(=O)Nc2oc(-c3ccccc3)c(-c3ccccc3)c2C#N)cc(OC)c1OC` was “inactive”; that for `O=C(CCN1c2ccccc2Sc2ccccc21)Nc1ccccc1` was 50.1 µM (active). Consider `COc1ccc(S(=O)(=O)N2CCCCC2)cc1NC(=O)COc1ccccc1`, for which the activity, negative = inhibition was -9.48% [at 2.33 µM] (inactive). With `CCOC(=O)N1CCN(C(=O)CSc2nc(=O)n3cccc(C)c3n2)CC1`, the Potency entry was “inactive”. With `CCOC(=O)c1c(N)n(-c2cccc(C)c2C)c2nc3ccccc3nc12`, the Potency entry is “inactive”. As for `COc1ccccc1NC(=O)CSc1oc(-c2ccco2)nc1S(=O)(=O)c1ccc(Br)cc1`, the Potency entry is “inactive”. In the case of `Cc1ccc(S(=O)(=O)CCC(=O)OCC(=O)NCCc2ccc(S(N)(=O)=O)cc2)cc1`, the activity, negative = inhibition is 1.87% [at 12.7 µM] (inactive). On to `CN(CCc1ccccn1)C(=O)c1ccc(OC2CCN(Cc3ccccn3)CC2)cc1`, for which the activity, negative = inhibition is 24.7% [at 0.501 µM] (inactive). `COc1cc(/C=N/n2c(C)n[nH]c2=S)ccc1OCc1ccccc1`: the Potency is 2.24 µM (active). In the case of `COc1ccc(Cn2ccnc2SCC(=O)NCc2ccco2)cc1`, the Potency entry was “inactive”. The same measure, in the same setting: the value for `COc1ccc2[nH]c(C(=O)N3CCN(C)CC3)c(C)c2c1` was “inactive”; that for `COc1ccc(-c2nc(CS(=O)CC(=O)NCc3ccccc3)c(C)o2)cc1OC` (centres undefined) was “inactive”. As for `O=C(NCc1ccccc1CN1CCCC1)c1cccc(S(=O)(=O)Nc2ccc(F)cc2)c1`, the Potency entry is “inactive”. For `O=C(CCNS(=O)(=O)c1ccc(Br)cc1)NCC1CCCO1` (centres undefined), the Potency result is “inactive”. On to `CCOc1ccccc1NC(=O)CN1CCN(S(=O)(=O)c2ccc(Br)cc2)CC1`, for which the Potency result was “inactive”. Regarding `Cc1nn(C)c(Oc2ccccc2)c1[N+](=O)[O-]`, the Potency entry was “inactive”.

As for `CCNC(=S)N(CCN(CC)CC)Cc1cc2cc3c(cc2[nH]c1=O)OCO3`, the activity, negative = inhibition was 3.61% [at 102 µM] (inactive).

For `CN(CC(=O)Nc1cccc(F)c1)C(=O)CC1CCCC1`, the Potency entry was “inactive”. Regarding `CCCn1c(C2CCCN2c2nc(-c3ccc(C)cc3)cs2)nc2cc(Cl)c(N3CCCCC3)cc21` (centres undefined), the activity, negative = inhibition is 6.77% [at 102 µM] (inactive). Consider `COc1ccc(C(=O)NCc2nnc(SCCOc3ccccc3)n2C)cc1`, for which the activity, negative = inhibition was 13.9% [at 12.7 µM] (inactive).

Consider `CCc1nccn1S(=O)(=O)c1cc(Br)ccc1Br`, for which the Potency entry was “inactive”. As to `COc1ccc(NC(=O)c2ccc3nc(C(C)C)oc3c2)cc1OC`, the Potency entry is “inactive”. Still for that read-out and setting: the value for `COc1ccc(C(=O)Nc2c(Cl)cc(Cl)cc2C(=O)N2CCC(C)CC2)cc1` was “inactive”. Still for that read-out and setting: the value for `Clc1cccc(N=C2NN=C(c3ccc4c(c3)OCCO4)CS2)c1` was 14.1 µM (active). Turning to `COc1ccc(/C=C2\SC(=O)N(CCC(=O)NCCCn3ccnc3)C2=O)cc1`, the Potency result was “inactive”. In the case of `CN(CC(=O)NC1CCN(Cc2ccccc2)CC1)S(=O)(=O)c1ccc(Cl)s1`, the activity, negative = inhibition was -1.26% [at 2.33 µM] (inactive).

In the case of `O=C(CNC(=O)c1cccnc1)N/N=C/c1cccnc1`, the Potency result was “inactive”. In the case of `Cc1cc2c(c(=O)n1Cc1ccccc1)C1O[C@](CCCCN3C(=O)c4ccccc4C3=O)(Cc3ccccc31)O2`, the activity, negative = inhibition was -0.249% [at 2.33 µM] (inactive). For the compound `Fc1ccc(Nc2nc(SCc3ccccc3Cl)nc3ccccc23)cc1`, the Potency entry is “inactive”. Consider `CCN(Cc1ccccc1)C(=O)c1cn(-c2cccc(OC)c2)c(=O)c2ccccc12`, for which the Potency was 11.2 µM (active). Still for that read-out and setting: in the case of `CCn1c(=O)cc(SCC(=O)NCc2ccc3c(c2)OCO3)c2ccccc21` it was “inactive”.

`Cc1ccc(CN2CCC(CNC(=O)c3cnn(-c4ccc(C)cc4)c3C3CCN(C(=O)OC(C)(C)C)CC3)CC2)cc1`: the Potency result was “inactive”. Still for that read-out and setting: the value for `Cc1ccc(C)c(NC(=O)COC(=O)Cn2c(C)csc2=O)c1` was “inactive”. Same read-out and setting: the value for `CC(C)(C)c1ccc(C(=O)NCCC(=O)NCc2ccco2)cc1` was 44.7 µM (active); that for `C=CCOc1ccc(/C=C2/C(=O)ON=C2C)cc1OCC` was 44.7 µM (active); that for `CC(C)c1ccc(NC(=O)C2CCN(c3nc(-c4ccc(C(C)C)cc4)no3)CC2)cc1` was “inactive”.
